Key:
Test in all cases: PBM binding z-score (relative to random genomic background probes); higher = stronger binding; sequences stand for … in GC…GCGATTGACAGCGTAGAATGAAGG
[1] = tested on: RARb homodimer (NR concentration 270 nM)
Summary of the method: (§1)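 Scanned fluorescence from custom Agilent 4×180K protein-binding microarrays was regression-normalized. Binding z-scores use random background probes as reference. Ligand-free nuclear receptor dimers were incubated on the arrays for 1 h and detected with antibodies against each partner (one per run).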

[2] = tested on: RARg:RXRa (NR concentration 270 nM, RXRa partner concentration 90 nM)
Summary of the method: as §1

[3] = tested on: RARg homodimer (NR concentration 270 nM)
Summary of the method: as §1

[4] = tested on: RXRa DBDmut IVT, anti-RXR (DBD mutation: RXRa K156A/R161A, NR concentration 90 nM)
Summary of the method: as §1

[5] = tested on: RXRa homodimer (NR concentration 180 nM)
Summary of the method: as §1

[6] = tested on: THRa:RXRa (NR concentration 90 nM, RXRa partner concentration 90 nM)
Summary of the method: as §1

[7] = tested on: THRa homodimer (NR concentration 90 nM)
Summary of the method: as §1

[8] = tested on: VDR homodimer (NR concentration 270 nM)
Summary of the method: as §1

Sequence	PBM binding z-score [1]	PBM binding z-score [2]	PBM binding z-score [3]	PBM binding z-score [4]	PBM binding z-score [5]	PBM binding z-score [6]	PBM binding z-score [7]	PBM binding z-score [8]
GCAGACAGGTGAAACGCAGGTAACGCAGGGTGGC	0.284	1.13	0.47	-0.945	0.641	1.51	-0.416	-0.757
ATCGAAAGGTCGGGAGGTGAGTATACAGAAAGGC	2.92	3.82	3.34	0.594	3.58	2.21	0.967	0.718
ATCGAAAGGTCGTGGGGTGAGTATACAGAAAGGC	3.6	5.2	4.44	2.07	6.17	3.62	2.02	2.16
ATCTCTAGGTAAAGACAGTTCAGTGAATGCAAAT	0.886	0.452	0.798	0.247	0.363	1.05	0.425	1.14
CCTTCCGGGTCACTGACAGGTTATAGCATTTGGA	3.23	5.65	4.44	1.53	4.67	3.67	2.25	1.3
TCTCGGAGGACACGAACGGTCAGAGCTCGACATC	1.89	1.02	2.34	0.557	0.138	1.44	0.357	-0.389
CCTACTGGGCCACGAAACGTCATTGATTCAGTGA	-0.373	-0.321	0.105	-0.404	-0.385	-0.288	-0.682	-1.01
GCTAGCAGGCCATTTTGGTCACTCAATGACGGGC	0.0226	-0.296	0.212	-0.337	-0.426	-0.234	-0.974	-0.748
TCTTGTAGATCAAAGGCTAAGAAAGCCGAAGCCT	-0.521	-0.216	-0.29	0.467	0.315	-0.446	-0.464	-0.345
TAGCCTAGGTCATTGGGCCAGAATAGTACGCATC	2.6	4.03	4.07	1.58	2.8	2.66	0.586	1.12
CCTAGCAGGCCAATCTGGGTCACTCTAGGCTTGA	2.09	0.781	1.14	0.254	0.361	3.2	0.202	-0.375
AGAACGAGGGCAATGAGTTGATAGGACGGGTGGC	1.01	1.22	1.39	2.23	0.869	0.954	-0.116	3.01
ATATGTAGGTTAGCTGGGGTCATTCTGACTAGGC	3.66	3.88	2.79	2.08	5.12	5.12	3.04	5.3
CGTCAAATTTCAAGGTAACGTAACAGAAAGCAGC	-0.107	0.0405	0.398	-0.0368	0.32	2.11	1.27	-0.239
TAGCCTAGGTCATGGGCCAGTATGCCACGCGAAC	3.09	4.15	4.47	0.363	3.54	3.07	1.16	0.214
AGAATGAGGTTACGATCAGGGAAACAGAATACAT	1.15	2.31	1.83	0.839	2.77	2.99	0.967	0.356
ATATGTAGGTTAAGGGGCATTCAGGTTGGTTCGC	2.06	1.58	1.19	1.17	1.85	1.82	1.46	2.03
TATACAGGGTCAAAGGCCCGAGTACGAATGTCGA	2.83	5.28	4.67	2.83	5.91	3.23	0.794	2.5
CCTACTAGGCCACGAAAGGTCATTGATTCAGTGA	4.71	4.9	4.91	1.22	5.5	3.85	1.29	2.66

Sequence	PBM binding z-score [1]	PBM binding z-score [2]	PBM binding z-score [3]	PBM binding z-score [4]	PBM binding z-score [5]	PBM binding z-score [6]	PBM binding z-score [7]	PBM binding z-score [8]
CAAACTAGGTCAAGAGGTCAAAGTCCGCTTCCCG	5.9	8.2	8.13	2.89	8.25	4.44	2.61	4.47
CAAACTAGGTCAAGAAAGGTCAAAGTCGAATGAC	5.71	7.33	7.9	1.95	7.67	4.9	1.79	3.03
GCTGCTAGGTCAGGTTGGTCAGCTAGCGGGTACG	2.7	2.69	3.44	0.414	0.963	1.71	0.421	-0.146
CCTATTTGTTGACCATAAGGGCAACCGAAGCTCG	2.18	0.901	1.09	0.849	0.768	1.78	1.89	0.782
AGTCAAAGTTCAGGACGAGGTAACCTAAAGCACG	3.52	4.84	4.86	2.85	3.15	3.88	1.92	2.29
TCTGCAAGGTCAACGATGGTCAGCTAATCTGCTA	4.58	6.12	6.75	2.83	5.75	4.24	2.36	1.62
ACTTACGGGTCAACGAGGTTATAGAACGCGTATA	3.89	5.69	5.34	2.56	6.54	4.21	1.21	3.53
CGAACTAGGTCAGAACAGGACAGTGGAGGATGAT	2.31	2.47	3.32	0.671	1.4	3.33	0.46	0.198
CATACAGCGTCAGCTAGGCCAGAGTAGGGACGGC	-0.506	-0.321	-0.175	-0.697	-0.412	-0.637	-0.62	-0.797
CGAACTAGGTCATCCAAGACAGTGAATACATTGA	2.81	4.15	4.88	2.42	3.45	2.84	0.947	1.06
ATATGTAGATTAAGGGTCATTCAGGTTGGTTCGC	3.42	3.56	2.52	2.22	4.48	3.17	1.19	4.19
CCTGCTGGGCCAAGGTCATTGATCAGTCAAAGCA	3.19	3.79	2.93	1.26	3.54	3.49	2.22	2.48
CCTAGTTGGTCATGGTCACACACGCTATAGGTAC	1.56	1.06	1.54	0.565	0.699	0.458	0.619	0.905
ATATGTAGGTTGGCTGGGGTCATTCAGACTAGGC	3.37	3.5	2.19	1.81	5.15	4.72	3.62	5.57
CCGACTGGGGCATGAGGTTACCATAAGCCAGCCC	1.43	1.29	0.922	-0.569	1.25	1.89	0.853	-0.0736
GCGACTGGGGGAAAGCAGGTTACCATAAGGTTGG	0.976	0.585	0.39	0.147	0.696	2.25	0.613	0.229
TCTTGCAGGCCAGAGGGTCACTCAAGAGGTACGG	2.73	2.73	2.38	0.074	2.37	1.79	-0.22	0.546
TCTCGGAGGGCACGAAGGTCAGAGCTTTCCAGAG	3.94	4.11	3.97	0.77	2.79	2.63	-0.228	1.81
ACTACTAGTTGACTTAGGGCAACCGATACGACGC	0.824	0.463	0.625	0.495	0.508	1.32	0.683	0.273

Sequence	PBM binding z-score [1]	PBM binding z-score [2]	PBM binding z-score [3]	PBM binding z-score [4]	PBM binding z-score [5]	PBM binding z-score [6]	PBM binding z-score [7]	PBM binding z-score [8]
TCAGACAGGTGAAGGTAACTCCGGTACGCAGTCG	0.814	0.458	0.575	1.28	1.11	1.28	0.325	-0.191
CGAACTAGGTCAGAACAAGACAGTGAAGGATGAT	1.79	2.37	3.15	0.577	1.31	1.32	0.101	0.237
AGTCAAAGCTCAGGACGAGGTAACGTAAAGCACG	-0.228	0.0301	0.2	-0.664	-0.013	1.86	1.21	-0.138
TCTAGCAGCCCAGAGGGTCACTCAAGAGGTACGG	2.38	2.16	1.8	-0.186	2.23	1.63	-0.455	0.294
CGTCCAAGGTTAGCAGGTCAGTGAAAGCGACGTG	3.14	2.7	2.6	0.446	2.04	2.07	0.653	0.443
CCTAGCAGGCCAGTGTCACTCAAGCATTTCGCTT	0.0425	-0.0888	-0.171	0.13	-0.38	-0.213	-0.656	-0.509
TCTTGTAGATCAGCAGGTTAAGAAGGCTGGCCAA	0.175	0.0178	-0.229	0.672	0.428	0.192	-0.361	-0.0588
CGTCAAGGTTCAACTAAGGTAACGTAAAGCACGC	2.36	3.57	2.98	4.42	3.53	5.38	1.72	3.36
GCGGCTGGGGCAAAGCAGGTTACCATAAGGTTGG	1.19	0.368	0.921	-0.596	0.116	3.18	0.108	-0.402
GCATATAGGTATTACAAGGTGAAAGTCCGATTGT	0.63	0.464	0.464	0.414	0.523	3.76	1.14	-0.251
GCTAGTTGGTCAGTAAAAGGTCACGCACCGGTCG	5.17	6.19	5.77	0.692	6.35	3.75	2.43	2.07
CCACGGAGGACAGAAGGTCAGAGCTGTCCGCTTT	3.73	3.62	3.48	0.42	2.22	2.44	0.0793	0.236
TATACCGGGTCAAAGGCCAGAGTACGAATGTCGA	3.15	4.74	4.08	1.38	5.91	3.36	0.712	1.98
AATCCAGGGTCATCGTAGGCCAGAGTACGCACAG	3.82	5.9	5.22	3.32	6.77	4.55	1.86	4.06
TAGCCTAGGTCATTCAGGGGCCAATATAGAAAGC	3.51	6.6	4.84	2.06	3.15	3.85	0.878	2.13
AGAATGAGGTTATACGTTGATCAGGGAAGAAAGT	0.786	1.49	0.994	1.71	2.12	2.2	0.901	1.5
TAACCTAGGTCATGCGGGCCAGTATAGTGTCGGC	3.44	4.53	4.39	1.15	3.58	3.32	1.23	1.05
CCTAGTAGGTCAAGGTCACACACGCTATAGGTAC	5.28	6.17	7.17	2.82	6.23	4.3	4.17	3.86
